PubChem BioAssay (NCATS)
Results filed as inconclusive are left out. The source made the active and inactive calls. Calls come from the whole dose curve; as a rule, active = well fitted cell-killing curve with a large enough effect; inconclusive = small, poorly fitted or top-dose-only effect; inactive = flat fitted curve, though single readings scatter.

assay: Quantitative highthroughput screen to assess conditional lethalithy of P12 Ichikawa cells grown in Human Plasma-Like Medium with dialyzed fetal bovine serum (HPLM+ds) (AID 1963879); conditions: ATP luminescence, 48 h; Potency: viability; series mostly up to 45.8 µM; viability: at the top concentration
In short: (§1)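 Each medium arm—HPLM with 10% dialyzed FBS, or RPMI1640 with 5 mM glucose and 10% untreated or dialyzed FBS—was screened against an 11-point, 3-fold compound titration for 48 h at 37 °C, with CellTiter-Glo luminescence as endpoint.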
Note: nearly all actives have a fitted effect of over 35% in size.
Potency is the fitted concentration of half-maximal effect.

SMILES	viability	Potency
COc1cc(C(=O)NS(=O)(=O)c2ccccc2C)ccc1Cc1cn(C)c2ccc(NC(=O)OC3CCCC3)cc12	79.9% (inactive)	–
CCOC(=O)C1=C[C@]2(CC)CCCN3CCc4c(n1c1ccccc41)[C@@H]32	93.5% (inactive)	–
Cc1nc(Nc2ncc(C(=O)Nc3c(C)cccc3Cl)s2)cc(N2CCN(CCO)CC2)n1	–	1.87 µM (active)
CC(=O)ON=C1C(c2c(O)[nH]c3cc(Br)ccc23)=Nc2ccccc21	–	20.9 µM (active)
Cc1csc(-c2nnc(Nc3ccc(Oc4ncccc4-c4ccnc(N)n4)cc3)c3ccccc23)c1	–	0.0105 µM (active)

assay: Quantitative highthroughput screen to assess conditional lethalithy of P12 Ichikawa cells grown in RPMI1640 with dialyzed fetal bovine serum (RPMI+ds) (AID 1963880); conditions: ATP luminescence, 48 h; Potency: P12-Ichikawa viability; series mostly up to 45.8 µM; viability: at the top concentration;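 for viability: 100% = DMSO wells and 0% = empty wells on each plate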
In short: as §1

SMILES	Potency	viability
Cc1onc(-c2ccccc2)c1C(=O)N[C@@H]1C(=O)N2[C@@H](C(=O)O)C(C)(C)S[C@@H]12	1.05 µM (active)	–
CON=C(C(=O)N[C@@H]1C(=O)N2C(C(=O)OCOC(=O)C(C)(C)C)=C(C=Cc3scnc3C)CS[C@H]12)c1csc(N)n1	16.6 µM (active)	–
CC[C@@]1([C@@H]2O[C@@H]([C@H]3O[C@@](O)(CO)[C@H](C)C[C@H]3C)C[C@H]2C)CC[C@H]([C@]2(C)CC[C@]3(C[C@H](O)[C@@H](C)[C@@H]([C@@H](C)[C@@H](OC)[C@H](C)C(=O)O)O3)O2)O1	2.29 µM (active)	–
CN1C(C(=O)Nc2ccccn2)=C(O)c2ccccc2S1(=O)=O	16.6 µM (active)	–
NC(=O)c1cnc(N[C@@H]2CCCC[C@@H]2N)nc1Nc1cccc(-n2nccn2)c1	–	78.6% (inactive)
N#CC(=C(N)Sc1ccc(N)cc1)c1ccccc1C(F)(F)F	–	87.6% (inactive)
C[C@@H](Oc1cc(-c2cnn(C3CCNCC3)c2)cnc1N)c1c(Cl)ccc(F)c1Cl	18.7 µM (active)	–
CCOc1ccccc1N=Nc1c(C)[nH]n(-c2nc(-c3ccccc3)cs2)c1=O	–	96.3% (inactive)
CC[C@H](CC[C@@H](C)[C@H]1CC[C@H]2[C@@H]3CC=C4C[C@@H](O)CC[C@]4(C)[C@@H]3CC[C@]12C)C(C)C	–	96.2% (inactive)

assay: Quantitative highthroughput screen to assess conditional lethalithy of P12 Ichikawa cells grown in RPMI1640 with untreated serum (RPMI+s) (AID 1963881); conditions: ATP luminescence, 48 h; Potency: viability; series mostly up to 45.8 µM; viability: at the top concentration;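 for viability: 100% = DMSO wells and 0% = empty wells without cells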
In short: as §1

SMILES	Potency	viability
Cc1onc(-c2ccccc2)c1C(=O)N[C@@H]1C(=O)N2[C@@H](C(=O)O)C(C)(C)S[C@@H]12	1.32 µM (active)	–
CON=C(C(=O)N[C@@H]1C(=O)N2C(C(=O)OCOC(=O)C(C)(C)C)=C(C=Cc3scnc3C)CS[C@H]12)c1csc(N)n1	14.8 µM (active)	–
CC[C@@]1([C@@H]2O[C@@H]([C@H]3O[C@@](O)(CO)[C@H](C)C[C@H]3C)C[C@H]2C)CC[C@H]([C@]2(C)CC[C@]3(C[C@H](O)[C@@H](C)[C@@H]([C@@H](C)[C@@H](OC)[C@H](C)C(=O)O)O3)O2)O1	1.44 µM (active)	–
CN1CCN(CCCN2c3ccccc3Sc3ccc(Cl)cc32)CC1	8.33 µM (active)	–
CN1C(C(=O)Nc2ccccn2)=C(O)c2ccccc2S1(=O)=O	14.8 µM (active)	–
CCOC(=O)N1CCN([N+]([O-])=NOc2ccc([N+](=O)[O-])cc2[N+](=O)[O-])CC1	23.5 µM (active)	–
Fc1ccc([C@@H]2CCNC[C@H]2COc2ccc3c(c2)OCO3)cc1	14.8 µM (active)	–
N#CC(=C(N)Sc1ccc(N)cc1)c1ccccc1C(F)(F)F	2.96 µM (active)	–
CC(C)N(CC[C@H](c1ccccc1)c1cc(CO)ccc1O)C(C)C	–	105% (inactive)
C[C@@H](Oc1cc(-c2cnn(C3CCNCC3)c2)cnc1N)c1c(Cl)ccc(F)c1Cl	16.6 µM (active)	–
Cc1cn2c(-c3cn[nH]c3)cnc2c(Nc2ccc(C(=O)N3CCNCC3)cc2F)n1	18.7 µM (active)	–
CCOc1ccccc1N=Nc1c(C)[nH]n(-c2nc(-c3ccccc3)cs2)c1=O	–	97.5% (inactive)
CC[C@H](CC[C@@H](C)[C@H]1CC[C@H]2[C@@H]3CC=C4C[C@@H](O)CC[C@]4(C)[C@@H]3CC[C@]12C)C(C)C	–	94.2% (inactive)
